Results published in PubChem BioAssay AID1963576 (National Center for Advancing Translational Sciences (NCATS), 2024).
The whole screen tested about 46,000 compounds, of which about 60 (0.1%) were called active. About 3% were inconclusive and are not listed. Calls follow the shape of the dose curve; as a rule, active = well fitted inhibition curve with a large enough effect; inconclusive = small, poorly fitted or top-dose-only effect; inactive = no such curve, though single readings can be large or run the other way. Only a selection was taken, and actives are over-represented in it overall.

Experiment: Primary qHTS assay for Inhibitors of ovarian cancer metastasis using an organotypic tumor microenvironment (TME) model. Also: nearly all actives have a fitted effect of over 65% in size.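 As to Potency: count of GFP cancer cells still attached after washing and fixation.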
Details: SKOV3ip1-GFP adhesion/invasion on 3D omental model, fluorescence; series mostly up to 45.8 µM; activity change, negative = inhibition: at the top concentration
Description: PI: Ernst Lengyel MD., Ph.D. Department of Obstetrics and Gynecology, Section of Gynecologic Oncology University of Chicago Medicine, Chicago, Illinois. The tumor microenvironment (TME) is a key determinant of metastatic efficiency. We performed a quantitative high-throughput screen (qHTS) of diverse medicinal chemistry tractable scaffolds (44,420 compounds) and pharmacologically active small molecules (386 compounds) using a layered organotypic, robust assay representing the ovarian cancer metastatic TME. This 3D model contains primary human mesothelial cells, fibroblasts, and extracellular matrix, to which fluorescently labeled ovarian cancer cells are added. Initially, 100 compounds inhibiting ovarian cancer adhesion/invasion to the 3D model in a dose-dependent manner were identified. Of those, eight compounds were confirmed active in five high-grade serous ovarian cancer cell lines and were further validated in secondary in vitro and in vivo biological assays. […] Specifically, NCGC00117362 and PP-121 inhibited ovarian cancer adhesion, invasion, and proliferation, whereas milciclib inhibited ovarian cancer invasion and proliferation. […] To evaluate the clinical potential of NCGC00117362, structure - activity relationship studies were performed. […] The three compounds identified have promise as therapeutics for prevention and treatment of ovarian cancer metastasis.
PROTOCOL TABLE (as described by Inglese J, Shamu CE and Guy RK. 2007) SEQUENCE No. (e.g., 1, 2, 3, etc.); […] (e.g., Cells, Incubation, Reagent, etc.); VALUE; DESCRIPTION. 1; Cells; 4 uL; primary human omental fibroblast, black, clear bottom, low base, 1536-well Aurora assay plate. 2; Incubation; 48 hr; 37C. 3; Cells; 3 uL; 1,200 SKOV3ip1-GFP cells. 4; Compounds; 23nL; acoustic dispenser. 5; Incubation; 2 hr; room temperature. 6; Incubation; 16 hr; 37C. 7; Wash; 5 uL; 1x PBS. 8; Fixing; 5 uL; 4% paraformaldehyde (PFA). 9; Incubation; 15 min; room temperature 10; Wash, 5 uL; 1x PBS. 11; Detection; Fluorescence, excitation filter 488 nm, emission filter 509 nm. NOTES (numbers refer to Sequence numbers above) 1. For the 1,536-well format, 40 primary human omental fibroblasts and 400 mesothelial cells were seeded with 0.02 µg fibronectin and 0.02 µg collagen type I in 4 µL of growth media (2.3 mm2; Supplementary Fig. S1A). 2. Assay plates were incubated for 48 hours at 37 C. 3. After incubation, 1,200 SKOV3ip1-GFP were seeded in 3 µL of serum-free media (growth media minus FBS) on top of primary human omental cells. 4. Compounds or controls were added to each well immediately after the addition of the cancer cells. Compounds were screened in four doses (0.36-46 µmol/L), and the plates contained the positive control (Tomatine) in eight doses (0.035-75 µmol/L) and DMSO (equal volume controls) 5 - 6. The plates were incubated at room temperature for 2 hours and then at 37 degrees C for 16 hours. 7 - 10. Following incubation, the media were aspirated and each well washed with PBS (5 µL) and then fixed with 4% paraformaldehyde (PFA; 5 µL). After 15 minutes, the PFA solution was aspirated, PBS (5 µL) was added. 11. The number of GFP-labeled cells analyzed using a fluorescent cytometer TTP LabTech Acumen eX3 using 488 nm excitation filter and 509 nm emission filter. Data was normalized to the DMSO treated for negative and Tomatine treated wells for positive control. REFERENCES: Inglese J, Shamu CE and Guy RK, Reporting data from high throughput screening of small molecule libraries, Nature Chemical Biology, 2007, 3(8): 438-441. doi.org/10.1038/nchembio0807-438. Yasgar A, Shinn P, Jadhav A, Auld DS, Michael S, Zheng W, Austin CP, Inglese J and Simeonov A, Compound Management for Quantitative High-Throughput Screening. J. Assoc. Lab. Auto., 2008, 13: 79-89. doi: 10.1016/j.jala.2007.12.004.
Potency is read from the fitted curve at half-maximal effect.

| SMILES | activity change, negative = inhibition | outcome | Potency |
| --- | --- | --- | --- |
| Cc1cccc(CCNC(=O)c2ccc3c(c2)nc2n3CCC(C)C2)c1 (stereo not given) | -15% (inactive) | – | – |
| CCCOc1ccc(NC(=O)CC2C(=O)N(c3ccccc3)C(=O)N2Cc2ccco2)cc1 (stereo not given) | 2.15% (inactive) | – | – |
| Cc1cccc(N(C)C(=O)c2cc(S(=O)(=O)N3CCCCC3)c[nH]2)c1 | 5.29% (inactive) | – | – |
| CCOC(=O)CN1C(C(=O)c2ccccc2)=C(OC(=O)C(C)(C)C)c2ccccc2S1(=O)=O | – | inactive | – |
| CCC(C(=O)Nc1cccc(Cl)c1C)n1nc(-c2ccc(C)cc2)ccc1=O (stereo not given) | – | inactive | – |
| Fc1ccc(-n2ncc3c(Nc4ccc(Oc5ccccc5)cc4)ncnc32)cc1 | – | inactive | – |
| COc1cc(Nc2nc(-c3ccc(OC)c(OC)c3)nc3ccccc23)cc(OC)c1 | – | – | 10 µM (active) |
| Cc1cc(C)c2oc(C(=O)Nc3c(C(=O)Nc4ccccc4)oc4ccccc34)cc(=O)c2c1 | -0.148% (inactive) | – | – |
| CC=C(C(=CC)c1ccc(O)cc1)c1ccc(O)cc1 | -8.67% (inactive) | – | – |
| COc1cccc(C(=O)NC2=NC(c3ccc(N(C)C)cc3)CC(=O)N2)c1 (stereo not given) | – | inactive | – |
| COc1ccc(C2=CC(c3ccccc3Cl)n3nc(-c4ccc(Cl)cc4)nc3N2)cc1 (stereo not given) | 5.11% (inactive) | – | – |
| Cc1cc2nc(NC(=O)c3ccc(S(=O)(=O)N4CCOCC4)cc3)sc2cc1C | -13.4% (inactive) | – | – |
| Cc1ccc2nc(NC(=O)c3nc(SCc4ccccc4F)ncc3Cl)sc2c1 | – | inactive | – |
| COc1ccc(Cn2ccc3nc(C)c(C(=O)Nc4ccc(C)c(F)c4)cc3c2=O)cc1 | 1.42% (inactive) | – | – |
| O=S(=O)(NCCS(=O)(=O)N1CCN(c2ccccc2)CC1)c1ccc(Cl)cc1 | 0.153% (inactive) | – | – |
| CCOC(=O)c1nc(Nc2ccc(C(=O)OC)cc2)c2ccccc2n1 | -4.43% (inactive) | – | – |
| O=[N+]([O-])c1cc(-c2nc(-c3ccccc3)no2)ccc1NCc1ccco1 | 6.86% (inactive) | – | – |
| Cc1ccc(-n2ncc3c(NCCCn4ccnc4)ncnc32)cc1Cl | -4.11% (inactive) | – | – |
| CC(C(C)N1CC(=O)NC(=O)C1)N1CC(=O)NC(=O)C1 (stereo not given) | 4% (inactive) | – | – |
| O=C(CCC(=O)N1CC2CCCN2c2ccccc21)NCc1ccccc1Cl (stereo not given) | -7.58% (inactive) | – | – |
| COc1ccc(CCNC(=O)CCCCn2c(=O)c3ccccc3n(Cc3ccccc3C)c2=O)cc1OC | 9.65% (inactive) | – | – |
| O=C(Cn1nc(C(F)(F)F)c2c1CCCC2)Nc1ccc(Cl)cc1 | 1.23% (inactive) | – | – |
| CON=C(C(=O)N[C@@H]1C(=O)N2C(C(=O)OCOC(=O)C(C)(C)C)=C(C=Cc3scnc3C)CS[C@H]12)c1csc(N)n1 | 25.4% (inactive) | – | – |

| SMILES | activity change, negative = inhibition | outcome | Potency |
| --- | --- | --- | --- |
| COc1ccc(NC(=O)COCc2cc(-c3ccco3)on2)cc1 | -4.51% (inactive) | – | – |
| Cc1ccc(Cn2c(CNC(=O)Cc3cccc(C)c3)nc3cccnc32)cc1 | -12.9% (inactive) | – | – |
| CCN1CCN(c2ncnc3c2cnn3-c2ccc(C)c(C)c2)CC1 | -2.4% (inactive) | – | – |
| Cc1cccc(S(=O)(=O)c2cn(Cc3ccccc3)c3cc(N4CCOCC4)c(F)cc3c2=O)c1 | 2.35% (inactive) | – | – |
| COc1ccc(Cn2cc(C(=O)c3ccc(C)cc3)c(=O)c3cc(OC)c(OC)cc32)cc1 | -5.32% (inactive) | – | – |
| CCc1ccccc1NC(=O)c1cnn(-c2ccc(F)cc2)c1C1CCNCC1 | 1.55% (inactive) | – | – |
| COc1ccc(-c2cc(C(=O)Nc3sc4c(c3C(N)=O)CCCC4)no2)cc1 | 33.1% (inactive) | – | – |
| CCOC(=O)c1c(N)n(-c2cccc(C)c2C)c2nc3ccccc3nc12 | -16% (inactive) | – | – |
| CCCCOc1ccc(CNC(=O)c2ccc3c(c2)N(C)C(=O)C2CCCCN32)cc1 (stereo not given) | – | inactive | – |
| CC(C)(C)C1CCc2c(sc(NC(=O)c3ccccc3F)c2C(=O)N2CCCCC2)C1 (stereo not given) | 6.61% (inactive) | – | – |
| COCCCNC(=O)CN1C(=O)CSc2ccc(S(=O)(=O)N3CCOCC3)cc21 | -1.82% (inactive) | – | – |
| COc1cc(C=CC(=O)O)ccc1O | – | inactive | – |
| Cc1ccc(Cl)cc1NC(=O)NC1COc2ccccc2C1 (stereo not given) | -3.78% (inactive) | – | – |
| CCC(=O)Nc1ccccc1-c1nc2ccccc2n(CC(=O)Nc2ccc(C)c(C)c2)c1=O | 2.4% (inactive) | – | – |
| Cc1ccc2c(=O)c(C(=O)c3ccc(F)cc3)cn(CC(=O)NC3CCCCC3)c2n1 | – | inactive | – |
| O=C(Nc1ccc(-c2nc3cc(NC(=O)c4ccccc4Cl)ccc3o2)cc1)c1ccccc1Cl | -29.1% (inactive) | – | – |
| COc1ccc(C2CC(=O)Nc3c2c(=O)nc2c(C)cccn32)cc1OC (stereo not given) | 12.3% (inactive) | – | – |
| CO[C@H]1C[C@@H]2CC[C@@H](C)[C@@](O)(O2)C(=O)C(=O)N2CCCC[C@@H]2C(=O)O[C@H]([C@@H](C)C[C@@H]2CC[C@H](O)[C@H](OC)C2)CC(=O)[C@H](C)C=C(C)[C@@H](O)[C@@H](OC)C(=O)[C@H](C)C[C@H](C)C=CC=CC=C1C | 33.7% (inactive) | – | – |
| Cc1ccc(NC(=O)c2oc3ccc(S(=O)(=O)N4CCCCC4)cc3c2C)cc1Cl | -11.1% (inactive) | – | – |
| COc1cc2nc(SCC(=O)Nc3ccccc3F)n3nc(-c4ccccc4)nc3c2cc1OC | – | inactive | – |
| O=C(CC1Oc2ccc(Cl)cc2NC1=O)NCc1ccccc1 (stereo not given) | – | inactive | – |
| COc1ccc2c(c1)CCc1c(C(=O)Nc3cc(C)ccc3O)noc1-2 | – | inactive | – |
